Results as given in ChEMBL document CHEMBL1201862, “PubChem BioAssay data set” (2004).
Out of some 400,000 compounds screened, about 2,100 (0.53%) were called active. About 14% were inconclusive and are not listed. No rule for the calls is given here. Many of the other results were omitted from the sample, so actives are more common in it than they were.

Each molecule was assayed against Ataxin-2 (Homo sapiens) (UniProt Q99700) (assay: qHTS for Inhibitors of ATXN expression.).
Format: functional

Ataxin-2 (Homo sapiens), sequence (Q99700 whole entry): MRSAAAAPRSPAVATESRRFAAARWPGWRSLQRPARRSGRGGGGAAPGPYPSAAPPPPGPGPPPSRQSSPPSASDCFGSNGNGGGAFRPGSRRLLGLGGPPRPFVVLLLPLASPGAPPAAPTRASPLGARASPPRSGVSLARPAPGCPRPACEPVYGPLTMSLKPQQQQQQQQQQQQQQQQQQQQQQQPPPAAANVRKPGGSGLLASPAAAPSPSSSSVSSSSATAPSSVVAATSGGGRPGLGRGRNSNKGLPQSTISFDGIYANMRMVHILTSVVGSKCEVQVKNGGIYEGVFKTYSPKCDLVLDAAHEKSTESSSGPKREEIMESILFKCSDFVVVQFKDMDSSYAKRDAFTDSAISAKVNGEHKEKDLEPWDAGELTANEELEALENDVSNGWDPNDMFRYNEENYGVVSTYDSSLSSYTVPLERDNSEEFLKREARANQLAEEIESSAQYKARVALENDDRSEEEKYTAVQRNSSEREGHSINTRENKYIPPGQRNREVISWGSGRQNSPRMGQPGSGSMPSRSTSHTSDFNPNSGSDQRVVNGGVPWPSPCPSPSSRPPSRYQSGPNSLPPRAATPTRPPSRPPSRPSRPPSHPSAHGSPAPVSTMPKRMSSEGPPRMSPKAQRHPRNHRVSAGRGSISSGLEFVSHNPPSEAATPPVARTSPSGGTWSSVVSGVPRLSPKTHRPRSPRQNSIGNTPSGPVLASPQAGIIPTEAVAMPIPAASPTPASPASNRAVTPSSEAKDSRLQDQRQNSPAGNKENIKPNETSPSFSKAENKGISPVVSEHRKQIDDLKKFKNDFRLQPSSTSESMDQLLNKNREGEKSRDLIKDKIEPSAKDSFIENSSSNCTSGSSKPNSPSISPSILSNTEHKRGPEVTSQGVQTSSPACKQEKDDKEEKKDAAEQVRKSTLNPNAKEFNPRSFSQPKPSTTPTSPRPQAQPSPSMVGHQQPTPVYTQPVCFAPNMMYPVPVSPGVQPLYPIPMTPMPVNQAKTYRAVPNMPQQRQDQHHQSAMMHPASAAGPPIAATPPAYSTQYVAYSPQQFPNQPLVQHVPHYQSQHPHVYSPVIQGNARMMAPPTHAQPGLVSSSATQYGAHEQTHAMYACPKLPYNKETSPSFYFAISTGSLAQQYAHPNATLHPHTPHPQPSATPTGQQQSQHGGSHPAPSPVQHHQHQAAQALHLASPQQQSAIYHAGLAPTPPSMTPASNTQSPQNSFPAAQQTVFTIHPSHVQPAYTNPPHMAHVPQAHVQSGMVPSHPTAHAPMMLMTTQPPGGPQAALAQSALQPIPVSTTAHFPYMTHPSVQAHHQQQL

Row | SMILES | Potency
1 | O=S(=O)(c1ccc(Cl)cc1)N(Cc1cccnc1)Cc1cc2ccccc2nc1O | 25.1 µM (active)
2 | COc1ccc(NC(=O)c2cc3ccccc3cc2O)cc1 | inactive
3 | COc1ccc(CNCC(=O)Nc2sccc2C#N)cc1 | inactive
4 | Cc1cc(/C=C(\C#N)C(=O)Nc2ccccc2F)c(C)[nH]1 | inactive
5 | O=C1C=C(c2c(O)ccc3ccccc23)c2ccccc2C1=O | 35.5 µM (active)
6 | COc1ccc(C(CNC(=O)c2ccc(-c3ccccc3Cl)o2)N2CCCC2)cc1 (centres undefined) | 17.8 µM (active)
7 | COc1ccc(-c2cc(C(F)(F)F)n3nc(-c4ccccc4)cc3n2)cc1OC | inactive
8 | Cc1c(C)n(Cc2ccccc2)c2ccc(C(=O)O)cc12 | inactive
9 | COc1cc(Cl)cc(/C=N/NC(N)=O)c1O | inactive
10 | CCCCc1c(-c2cccc(Cl)c2)ncn1CCc1ccccc1OC | 31.6 µM (active)
11 | CCOC(=O)c1c(CSc2ccc(CC)cc2)oc2ccc(O)c(CN(C)C)c12 | 22.4 µM (active)
12 | CCCn1c(N)c(C(=O)CSc2nc3ccccc3s2)c(=O)[nH]c1=O | inactive
13 | O=C(Nc1ccc([N+](=O)[O-])cc1)Nc1ccc(OC(F)F)c(Cl)c1 | 35.5 µM (active)
14 | CCCCCCCCN1C(=O)[C@H](CC(=O)NCc2ccc(OC)c(OC)c2)C[C@@]2(C(=O)OC)CCCCC=C12 | 35.5 µM (active)
15 | FC(F)(F)c1ccc(Cl)c(-n2c(S)nnc2-c2cc(C3CC3)[nH]n2)c1 | inactive
16 | NC[C@H](Cc1ccccc1)NCCc1cc(C(F)(F)F)cc(C(F)(F)F)c1 | 39.8 µM (active)
17 | COc1cccc(N(CC(=O)N2CCCCCC2)S(C)(=O)=O)c1 | inactive
18 | CCOC(=O)N1CCc2[nH]c3ccc(C)cc3c2C1 | inactive
19 | Clc1ccc(-c2nc(N3CCOCC3)nc3ccccc23)cc1 | inactive
20 | O=C(NNc1c2ccccc2nc2ccccc12)c1ccccc1O | 35.5 µM (active)
21 | Cc1noc(C)c1-c1nnc(-c2ccc(OC(F)(F)F)cc2)o1 | inactive
22 | COC(=O)[C@H](Cc1ccccc1)NC(=O)NCc1ccccc1 | inactive

Row | SMILES | Potency
23 | COC(=O)Cc1c(C)c2ccc3c(c2oc1=O)CN(Cc1ccc(C)cc1)CO3 | inactive
24 | Cc1cn(-c2cc(C(=O)Nc3ccc(C)c(NC(=O)C(=O)c4c[nH]c5ccccc45)c3)cc(C(F)(F)F)c2)cn1 | 20 µM (active)
25 | COCCCNC(=O)C[S+]([O-])Cc1nc(-c2ccccc2C)oc1C (centres undefined) | inactive
26 | CCn1c(=N)c(C(=O)NCCCOC)cc2c(=O)n3cccc(C)c3nc21 | inactive
27 | Cc1ccc2nc3c(cc2c1)c(C)nn3-c1ccccc1 | inactive
28 | Cc1ccc(NC(=S)N(CCCN2CCCC2)Cc2cccn2Cc2ccc(Cl)cc2)cc1 | 39.8 µM (active)
29 | CCOC(=O)c1cc2c(=O)n3ccccc3nc2n(CCCOC)/c1=N\C(=O)C(C)Oc1ccccc1 (centres undefined) | inactive
30 | CC(C)CN(CC(C)C)CC(O)Cn1cc(/C=C/C(=O)c2ccccc2)c2ccccc21 (centres undefined) | inactive
31 | Cc1cc2cc3c(=O)[nH]c(=O)nc-3n(CC(O)C(O)C(O)CO)c2cc1C (centres undefined) | inactive
32 | FC(F)(F)c1cc(CCN2CCNC[C@@H]2Cc2ccccc2)cc(C(F)(F)F)c1 | 25.1 µM (active)
33 | COc1ccc(CCNC2CCc3ccccc3C2)cc1 (centres undefined) | inactive
34 | CCCCCCSc1cc(-c2nc3cc(C)ccn3c2NCCCC)ccc1OC | 35.5 µM (active)
35 | CN(Cc1ccccc1F)Cc1cc(=O)oc2cc(O)c(Cl)cc12 | inactive
36 | COc1cc2c(cc1OC)CN(Cc1cc(=O)n3c(-c4ccccc4)csc3n1)CC2 | inactive
37 | N#Cc1cnn2c3c(cnc12)C(=O)N1CCc2ccccc2C1C3 (centres undefined) | inactive
38 | C/C(=N\Nc1nc2ccccc2[nH]1)c1ccc(Cl)s1 | inactive
39 | Cc1c(CC(=O)NCc2ccccc2)c(=O)oc2c(C)c(O)ccc12 | inactive
40 | COc1c(C)cc(S(=O)(=O)N2CCOCC2)c(C)c1C | inactive
41 | c1ccc2c(Nc3ccc(N4CCOCC4)cc3)nc(N3CCOCC3)nc2c1 | inactive
42 | CC(=O)NS(=O)(=O)c1ccc(/N=c2\ssc3c2-c2cc(C)ccc2NC3(C)C)cc1 | 39.8 µM (active)
43 | COCCCNCCCCSc1ccc(Cl)cc1 | inactive
44 | CCN(C(=O)COC(=O)c1cc(-c2ccc(C)o2)nc2ccccc12)C1CCS(=O)(=O)C1 (centres undefined) | inactive

Row | SMILES | Potency
45 | COC(=O)c1sc2nc3c(c(-c4cccs4)c2c1N)CCCC3 | inactive
46 | Cc1ccc(NC2=C(C(=O)Nc3c(C)cc(C)cc3C)C(=N)C(C(=O)Nc3ccc(OC(F)(F)F)cc3)S2)cc1 (centres undefined) | 18.9 µM (active)
47 | CCc1nnc(NC(=O)c2ccc(Br)o2)s1 | inactive
48 | Cc1c(Cl)cccc1NS(=O)(=O)c1cccc2nsnc12 | inactive
49 | COc1ccc2oc(=O)c(C(=O)N3CCN(C(=O)c4ccco4)CC3)cc2c1 | inactive
50 | CNC(=O)COC(=O)/C=C/c1nc2ccccc2s1 | inactive
51 | COc1cc(CO)c(Br)cc1OCC(N)=O | inactive
52 | Cc1cc(/C=C2\Cc3ccccc3C2=O)c(C)n1-c1ccccc1 | inactive
53 | CCc1csc(CCNC(=O)C2CCC(=O)N(Cc3ccccc3F)C2)n1 (centres undefined) | inactive
54 | COc1ccc(CN(C(=O)COc2ccc(C)c(C)c2)C2CCS(=O)(=O)C2)cc1OC (centres undefined) | inactive
55 | C=CCNC(=O)/C(C#N)=C/c1c(N2CC(C)OC(C)C2)nc2ccccn2c1=O (centres undefined) | inactive
56 | O=C(CCCCn1c(=O)[nH]c2ccsc2c1=O)NCc1ccc2c(c1)OCO2 | inactive
57 | N#Cc1c(C(F)(F)F)cc(-c2ccco2)nc1SCc1ccncc1 | inactive
58 | CC(=O)O/N=C/c1c(NCc2ccccc2)nc2c(C)cccn2c1=O | inactive
59 | COC(=O)C1=CN(C(C)C)C=C(C(=O)OC)C1c1cc(Br)c(OC)c(OC)c1 | inactive
60 | C(=C/c1[nH]ccc2c3ccccc3nc1-2)/c1ccc2c(c1)OCO2 | inactive
61 | COc1cc(S(=O)(=O)Nc2ccc3c(c2)C(=O)N(C)C3=O)ccc1NC(C)=O | inactive
62 | COc1ccc(OC)c(/C=C/C(=O)Nc2ccc(C(=O)OCCC(C)C)cc2)c1 | inactive
63 | COc1ccccc1C1C=C(c2ccc(F)cc2)Nc2nc(-c3ccc(Cl)cc3)nn21 (centres undefined) | inactive
64 | CCC(NC(=O)Nc1nnc(C(F)(F)F)s1)(C(F)(F)F)C(F)(F)F | 31.6 µM (active)
